This is part of a sample that, as a whole, favours compounds with a hit. Of some 83,000 tested, about 20% had one in any assay.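 Each cell line was grown in a 96-well plate and treated with one concentration of compound for 48 hours. Values below 10 were considered active.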 Unmarked numbers belong to inactive results. Activity calls are given as the source filed them.
Tested on: RXF 393 renal
Assay: NCI-60 one-dose screen, 48 h (100 = growth as untreated, 0 = no growth, -100 = all killed)
Conditions: 10 µM unless noted

Row | SMILES | growth
1 | COc1cc(NCCCN=C(N)N)c2ncccc2c1 | 102%
2 | COC[C@@H]1C[C@@]2(C)[C@@H](CC[C@@H]3[C@@H]2CC[C@@]2(C)[C@H]3CC[C@]2(C)O)CC1=O | 105%
3 | C[C@]12CC[C@@H]3c4ccc(Oc5nc(N6CC6)nc(N6CC6)n5)cc4CC[C@H]3[C@@H]1CCC2=O | -6.13% (active)
4 | CCC1(C)CC(CCNCc2ccccc2O)(c2ccc(C)cc2)CCO1 (stereo unspecified) | 111%
5 | ClCCN(CCCl)Cc1ccc(Nc2ccnc3cc(Cl)ccc23)cc1 | -59.1% (active)
6 | CCN(CC)CCOC(=O)C(OC(C)C)(c1ccccc1)c1ccccc1 | 98.5%
7 | CCCc1cc(O)c2c3c(c(=O)oc2c1)CN(C)CC3 | 10.9%
8 | CCC1(C(C)C)C(=O)NC(=S)NC1=O | 94.8%
9 | C[CH2][Sn]([Cl])([Cl])[CH2]C.Oc1ccccc1C=NCCN=Cc1ccccc1O | 118%
10 | COc1ccc(O)c(CNC(=O)CN2CCCC2=O)c1 | 109%
11 | CCOC(=O)C(Cc1ccc(N(CCCl)CCCl)cc1)NC(=O)C(CC(C)C)NC(C)=O (stereo unspecified) | -15.5% (active)
12 | C[C@]12CC[C@H]3[C@@H](CC[C@]4(O)C[C@@H](O[C@@H]5O[C@H](CO)[C@@H](O[C@@H]6OC[C@@H](O)[C@H](O)[C@H]6O)[C@H](O)[C@H]5O)CC[C@]34C=O)[C@@]1(O)CC[C@@H]2C1=CC(=O)OC1 | -19.4% (active)
13 | [Au+].[N-]=C=O.c1ccc(CN2[CH-]N(Cc3ccccc3)C(c3ccccc3)=C2c2ccccc2)cc1 | 83%
14 | O=C(O)CNC(=O)C(Cl)(Cl)Cl | 92.1%
15 | N#C[Se]Cc1cc(-c2ccccc2)n(-c2ccc(S(N)(=O)=O)cc2)n1 | -3.45% (active)
16 | CCCCCC1(CCBr)C(=O)NC(=O)NC1=O | 107%
17 | COc1cc(NC(C)CCCNC2CN3CCC2CC3)c2ncccc2c1 (stereo unspecified) | 66.1%
18 | CC(=O)OCC1O[C@@H]([S-])C(OC(C)=O)[C@H](OC(C)=O)[C@@H]1OC(C)=O.[Au+].c1ccc(CN2[CH-]N(Cc3ccccc3)C(c3ccccc3)=C2c2ccccc2)cc1 | -52.3% (active)
19 | O=C(Nc1ccc(Cl)cc1)Nc1nccs1 | 2.93% (active)
20 | CC1CCCC(C[N+](C)(C)C)C1=O (stereo unspecified) | 112%
21 | O=C(O)c1ccc([S-])cc1.[Au+].c1ccc(CN2[CH-]N(Cc3ccccc3)C(c3ccccc3)=C2c2ccccc2)cc1 | -88.9% (active)
